Screens as filed in PubChem BioAssay.
Most compounds without a hit are left out; they make up all but 2.9% or so of the library.
PLC-beta3 inh – PLC-beta3 (human) inhibition, primary screen. Q01970. Purified PLC-beta3, fluorogenic substrate, fluorescence. inhibition, % at 12.2 µM. hit rate 0.18% among 370,000. AID 720704; in the data active = inhibition above about 11%;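 also: 0% = median of compound wells on plate and 100% = full blocker control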
ADAM10 inh – ADAM10 inhibition, QFRET primary screen; O14672; recombinant ADAM10, EDANS/DABCYL FRET peptide cleavage, 3 h; inhibition, % at 7 µM; hit rate 0.62% among 370,000; AID 720582;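 active = inhibition above a per-campaign cutoff equal to the mean of compounds falling between control-based bounds plus 3 SD, cut at about 20% in these data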;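 also: 0% = DMSO wells while the 100% control is not disclosed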
Target sequence (O14672 214-748 limits assumed): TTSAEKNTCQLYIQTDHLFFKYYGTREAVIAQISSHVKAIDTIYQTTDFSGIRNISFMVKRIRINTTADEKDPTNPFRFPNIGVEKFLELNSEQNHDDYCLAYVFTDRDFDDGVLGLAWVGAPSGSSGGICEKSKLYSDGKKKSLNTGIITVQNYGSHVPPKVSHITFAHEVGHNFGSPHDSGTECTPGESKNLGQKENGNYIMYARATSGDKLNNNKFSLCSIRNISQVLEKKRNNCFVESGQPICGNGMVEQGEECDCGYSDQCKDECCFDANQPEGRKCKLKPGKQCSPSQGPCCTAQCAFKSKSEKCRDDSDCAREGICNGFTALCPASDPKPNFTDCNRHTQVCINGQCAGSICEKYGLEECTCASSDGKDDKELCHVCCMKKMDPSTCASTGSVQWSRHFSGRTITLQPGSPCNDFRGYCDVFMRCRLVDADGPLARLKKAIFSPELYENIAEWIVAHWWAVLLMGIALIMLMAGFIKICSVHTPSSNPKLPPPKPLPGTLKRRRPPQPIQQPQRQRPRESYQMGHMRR
proKLK7 act – activators of human kallikrein-7 zymogen. P49862. purified proKLK7, EDANS-DABCYL substrate fluorescence; 100% is mature enzyme control, 0% vehicle. activation, % at 7 µM. hit rate 0.9% among 370,000. AID 652039;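 active = activation above the mean of all tested compounds plus 3 SD, computed per campaign excluding outliers beyond control limits, cut at about 13% in these data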
ADAM17 inh – inhibits human ADAM17 | hit rate 0.83% among 370,000 | inhibition, % at 6.95 µM | recombinant ADAM17, EDANS/DABCYL FRET peptide cleavage | P78536 | AID 720648;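 active = inhibition above the mean of compounds lying between control limits plus 3 SD, set per campaign, cut at about 8.5% in these data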;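 also: 0% = DMSO-only wells as the low control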
PLC-gamma1 inh – PLC-gamma1 (human) inhibition, primary screen | hit rate 0.84% among 370,000 | P19174 | purified PLC-gamma1, fluorogenic substrate, fluorescence | inhibition, % at 12.2 µM; in the data active = inhibition above about 9.5%
proKLK7 act conf – confirmation of human kallikrein-7 zymogen activators; shares compounds with proKLK7 act; activation, % at 7 µM; purified proKLK7, EDANS-DABCYL substrate fluorescence; scaled: vehicle 0, mature enzyme 100; hit rate 68% among 3,200; AID 686949;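 active = activation, as change over the incubation, above the mean of all tested compounds plus 3 SD, cut at about 13% in these data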
EDANS-DABCYL int – counter-screen for kallikrein-7 activators: EDANS-DABCYL optical interference; shares compounds with proKLK7 act; hit rate 80% among 3,200; activation, % at 7 µM; EDANS-DABCYL substrate fluorescence interference, no enzyme, 4 h; solvent 0%, active enzyme control 100%;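 active = activation above the all-compound mean plus 3 SD, ignoring values outside control-based bounds, cut at about 4.8% in these data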;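 also: value is the 4 h activation minus the activation read at time zero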
* = called active by the depositor; i = inactive; nt = no result shown.

SMILES	PLC-beta3 inh	ADAM10 inh	proKLK7 act	ADAM17 inh	PLC-gamma1 inh	proKLK7 act conf	EDANS-DABCYL int
COC(=O)c1ccc(C(=O)Nc2ccc3nc(-c4cccnc4)[nH]c3c2)cc1	-23	-6	20*	-2	-16	-14	-13
COc1ccc2c(c1)[C@H]1[C@H](CO2)[C@H](c2ccccc2)[C@]2(C)C(=O)Nc3ccc(Cl)cc3C(=O)N12	-10	15	-3	8	-6	nt	nt
COc1ccccc1-c1cc(C(=O)O)c2c(=O)n(C)c(=O)n(Cc3ccccc3)c2n1	-312	-335	1	-118	-222	nt	nt
CC1(C)Cc2c(sc(NC(=O)c3ccc(S(=O)(=O)N4CCCCCC4)cc3)c2C(N)=O)C(C)(C)N1	-375	-32	31*	-18	-214	33*	31*
CSc1nc2[nH]c3c(c2c2nncn12)CC(C)(C)OC3	0	3	0	-2	-1	nt	nt
COc1ccc2noc3c2c1C(=O)c1ccccc1-3	i	-2	25*	-2	-425	-39	-31
CC(=O)Oc1ccc2c(=O)c(-c3ccccc3)c(C)oc2c1	-500	i	121*	-242	-395	446*	384*
c1ccc(-c2nnc(CN3CCN(c4ccccc4)CC3)o2)cc1	-1	-1	0	0	-1	nt	nt
CNS(=O)(=O)c1cc(S(=O)(=O)NC)c2cccc3c2c1NC3=O	i	i	21*	-198	i	21*	21*
N=c1oc2cc(O)ccc2cc1C(=O)Nc1nc2ccccc2s1	i	i	55*	i	i	67*	73*
CCOC(=O)C1CCN(C(=O)Nc2ccc3nc(C)c(C)nc3c2)CC1	i	i	23*	-478	i	46*	53*
CC[C@]12c3[nH]c4cc(-c5ccco5)ccc4c3CCN1C(=O)[C@@H](CC(=O)NCc1ccco1)C[C@@H]2C(=O)N1CCN(C(=O)c2ccco2)CC1	-477	-345	134*	-102	-329	95*	104*
CCN(CC)C(=O)[C@H]1C[C@H](CC(=O)NCCCn2ccnc2)C(=O)N2CCc3c([nH]c4cc(-c5ccco5)ccc34)[C@]12C	-191	-209	95*	-58	-138	69*	74*
Cc1ccc2nc(NCC(N)=O)nc(-c3ccccc3)c2c1	i	i	30*	-426	i	22*	34*
Cc1c(NC(=O)c2ccc(CC(C)C)o2)c(=O)n(-c2ccccc2)n1C	-5	6	0	-1	0	nt	nt
COC(=O)Cc1c(C)c2ccc(OC(C)C)cc2oc1=O	-140	i	8	-324	-90	nt	nt
Cc1oc2c(cc(NS(=O)(=O)c3ccc4c5c(cccc35)C(=O)N4)c3ccccc32)c1C(=O)OC(C)C	-243	-146	24*	-59	-183	57*	53*
CCCN(CCC)CCCNC(=O)c1cc2c(=O)n(CC)c3ccccc3c2s1	-88	i	19*	-219	-62	-8	-12
Cc1cccc(C)c1NC(=O)CC(NCc1ccco1)C(=O)O (stereo not given)	-50	-7	0	-3	-2	nt	nt
O=C(Nc1cccc2c1C(=O)NC2=O)c1ccc(S(=O)(=O)N2CCCC2)cc1	i	-189	22*	-80	i	258*	264*
Cc1ncc(CO)c(/C=N/NC(=O)c2ccccc2Br)c1O	i	i	28*	-282	i	-88	-76
Cc1ccc(-c2cc(C(=O)NN3CCOCC3)c3cc(Br)ccc3n2)o1	i	-351	52*	-116	i	-185	-137
CCC(=O)Oc1ccc2c(C)cc(=O)oc2c1C	i	-493	422*	-165	i	697*	675*
CCc1c(C)c2ccc(O)c(CN(C)C)c2oc1=O	i	i	56*	i	i	65*	65*
CSCCNC(=O)C1(C)CCN1C(=O)CCc1ccccc1 (stereo not given)	3	0	16*	-5	5	0	0
SMILES	PLC-beta3 inh	ADAM10 inh	proKLK7 act	ADAM17 inh	PLC-gamma1 inh	proKLK7 act conf	EDANS-DABCYL int
CCC(C)N(C(=O)COC(=O)c1ccccc1SCC(=O)N1CCCC1)C1CCS(=O)(=O)C1 (stereo not given)	-1	7	-1	0	0	nt	nt
C[C@H]1CN([C@@H](C)CO)C(=O)c2cc(C#CC3CCCC3)cnc2O[C@H]1CN(C)C(=O)Cc1ccccn1	4	-12	-1	2	4	nt	nt
Nc1c(C(=O)NCCN2CCOCC2)c2nc3ccccc3nc2n1-c1ccccc1	i	i	28*	i	i	8	9.1*
Cc1cc(=O)c2c(N(C)C)cccc2[nH]1	i	i	82*	i	i	57*	69*
O=C(Nc1ccc2nsnc2c1)C1CC1	-200	-292	8	-90	-190	nt	nt
Cc1ccc2c(c1)c1c3n2CCN=C3CCC1	i	-65	30*	-12	i	3	9.7*
O=C(O)c1cc2c(ccc3ccccc32)oc1=O	i	i	34*	i	-412	41*	42*
COc1ccc(C2=NCCc3cc(OC)c(OC)cc32)cc1	-488	-37	30*	-14	-468	11	13*
COc1cc(NC(=O)CCC(=O)N2CCN(S(=O)(=O)c3ccc(C)cc3)CC2)cc(OC)c1	-5	-13	1	-5	3	nt	nt
COc1ccc(CC(=O)NCCc2ccc(S(N)(=O)=O)cc2)cc1	7	4	0	0	3	nt	nt
C/C(=N/N=C(/N)SCc1ccccc1)C(C)(C)C	-3	-10	-1	2	-4	nt	nt
CCN(CC)CCCn1c(=S)[nH]c2cc(OC)c(OC)cc2c1=O	-2	-5	0	-7	-2	nt	nt
Cc1cc(NS(=O)(=O)c2ccc(NC(=O)c3ccco3)cc2)no1	6	9	0	4	7	nt	nt
O=C(NCCc1cccc(Cl)c1)c1cccc([N+](=O)[O-])c1	4	-4	1	3	7	nt	nt
O=C(Nc1cccc(C(F)(F)F)c1)NC1CCCCC1	6	5	-1	4	4	nt	nt
Cc1ccc2cc3c(NC(=O)C(C)C)nn(C)c3nc2c1	-341	-35	15*	-6	-329	-9	-1
COc1ccccc1NC(=O)c1cccs1	5	7	1	0	5	nt	nt
CCc1ccc(S(=O)(=O)/N=C2\C=C(NS(=O)(=O)c3ccccc3)C(=O)c3ccccc32)cc1	-10	0	0	-4	0	nt	nt
Cc1ccccc1Nc1n[nH]c(C)c1[N+](=O)[O-]	3	14	0	3	9	nt	nt
Cc1ccc(NC2=C/C(=N/S(=O)(=O)c3cccs3)c3ccccc3C2=O)cc1C	4	2	0	2	5	nt	nt
